Results on five compounds are retold here after PubChem BioAssay.

Assay [1] deals with Plasmodium falciparum Sir2 (PF13_0152, Sir2A). Nature of the assay: pfSir2 binders on small-molecule microarrays, primary screen, biochemical, small-molecule microarray, 635 nm fluorescence (AID 1098).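 Further: score merges spot fluorescence intensity with its signal-to-noise ratio.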 Conditions: small-molecule microarray binding, fluorescence 635 nm; higher = more signal.
The nature of assay [2]: small-molecule microarray binders of probe aDKK1, primary screen, biochemical, biotinylated probe, 635/667 nm fluorescence (AID 1099).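 Further: score merges 667nm spot fluorescence with signal to noise across triplicate slides.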 Conditions: higher = more signal.
Assay [3] is described as follows: small-molecule microarray binders of probe aCHRDL2, primary screen, biochemical, biotinylated probe, 635/667 nm fluorescence (AID 1100). The note with it: higher = more signal.
The nature of assay [4]: splicing luciferase reporter signal modulators, primary screen, spliceosome inhibition project, cell-based, HEK293, splice +/- reporter (AID 1101).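 Further: HEK293 cells carrying a splicing-competent luciferase reporter gene; test concentration not given here.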 Conditions: luminescence, 24 h, higher = more signal, called active from +8 up or from −8 down. (In general: A reporter such as luciferase makes a cellular process visible.)
The target of assay [5] is Fibroblast growth factor 10 (Homo sapiens) (UniProt O15520). The assay is described as follows: FGF10 binders on small-molecule microarrays, primary screen, biochemical, small-molecule microarray, 635 nm fluorescence (AID 1102). The note with it: FGF10 binding, fluorescence 635 nm, higher = more signal.
The subject of assay [6] is glycogen synthase kinase-3 (GSK3A per assay name; protocol says GSK3B). The assay is described as follows: GSK3 binders on small-molecule microarrays, primary screen, biochemical, small-molecule microarray, 635 nm fluorescence, GSK3A (AID 1103). Further: the record names both GSK3A and GSK3B. Conditions: small-molecule microarray binding, fluorescence 635 nm; higher = more signal.
The target in assay [7] is Epidermal growth factor receptor (Homo sapiens) (UniProt P00533). Nature of the assay: EGFR binders on small-molecule microarrays, primary screen, biochemical, small-molecule microarray, 635 nm fluorescence (AID 1104).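 Further: score merges 667 nm emission intensity with spot signal to noise over triplicate slides.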 Conditions: EGFR binding, higher = more signal.
The target in assay [8] is Follistatin-related protein 3 (Homo sapiens) (UniProt O95633). The assay is described as follows: FSTL3 binders on small-molecule microarrays, primary screen, biochemical, small-molecule microarray, 635 nm fluorescence (AID 1105).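 Further: score merges emission near 667 nm and signal to noise per printed spot across three slides.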 Conditions: FSTL3 binding, higher = more signal.
The target in assay [9] is Dickkopf-related protein 1 (Homo sapiens) (UniProt O94907). Nature of the assay: DKK1 binders on small-molecule microarrays, primary screen, biochemical, small-molecule microarray, 635 nm fluorescence scan (AID 1106).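 Further: score merges emission near 667 nm with signal to noise over three replicate slides.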 The note with it: DKK1 binding, higher = more signal.
The subject of assay [10] is Inhibin beta A chain (activin A). The assay is described as follows: INHBA (activin A) binders on microarrays, primary screen, biochemical, small-molecule microarray, 635 nm fluorescence scan (AID 1107).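 Further: mouse activin A protein probed at 4.33 µg/mL on printed slides; score merges bound-protein fluorescence near 667 nm with spot signal-to-noise.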 The note with it: small-molecule microarray binding, higher = more signal.
Assay [11] has as its system Human papillomavirus type 1a protein E7 (residues 44-93). Nature of the assay: HPV1a E7 fragment binders on microarrays, primary screen, biochemical, small-molecule microarray, residues 44-93, 635 nm fluorescence (AID 1108).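 Further: E7 fragment applied at 1 µg/mL in TBST for 1 h at 4 C; score combines spot fluorescence with its signal to noise ratio.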 The note with it: small-molecule microarray binding, fluorescence 635 nm; higher = more signal.
Assay [12] is described as follows: modulators of HCV replicon luciferase signal, primary screen, HCV replication inhibitor project, Huh7 cells, luciferase reporter (AID 1109).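 Further: huh7 hepatoma cells harbouring a luciferase neomycin HCV replicon reporter; luciferase luminescence as measure of HCV replicon replication; test concentration not given here.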 The note with it: 48 h, higher = more signal.
Assay [13] addresses Left-right determination factor 2 (Homo sapiens) (UniProt O00292). Nature of the assay: LEFTY2 binders on small-molecule microarrays, primary screen, biochemical, small-molecule microarray, 635 nm fluorescence scan (AID 1110). The note with it: LEFTY2 binding, higher = more signal.
The target of assay [14] is Calmodulin-1 (Homo sapiens) (UniProt P0DP23). The assay is described as follows: CALM1 binders on microarrays, EGTA buffer, profiling panel, biochemical, small-molecule microarray, Cy5-labelled CALM1 (AID 1111).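 Further: labelled calmodulin applied in Tris saline Tween buffer holding calcium plus EGTA and DTT.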 Conditions: Cy5-CALM1 binding fluorescence, higher = more signal.
Assay [15] has the same target. Nature of the assay: calcium-bound CALM1 binders on microarrays, profiling panel, artefact control for SMM control-protein annotation, biochemical, small-molecule microarray, Cy5-labelled CALM1, plus calcium (AID 1112).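 Further: score merges spot fluorescence with signal to noise from triplicate slides.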 Conditions: Cy5-CALM1 binding fluorescence, higher = more signal.
A short description of assay [16]: small-molecule microarray binders of probe aWnt5a, primary screen, biochemical, biotinylated probe, 635/667 nm fluorescence (AID 1113).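 Further: score merges 667 nm fluorescence intensity with signal-to-noise per printed feature.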 Conditions: higher = more signal.
A short description of assay [17]: small-molecule microarray binders of probe aShh, primary screen, biochemical, biotinylated probe, 635/667 nm fluorescence (AID 1114).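 Further: probe is biotin-labelled aShh protein from a stem cell growth factor screen; measures binding of labelled protein to compounds printed on the slide; score merges feature fluorescence at 667 nm with signal-to-noise.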 The note with it: higher = more signal.
A short description of assay [18]: small-molecule microarray binders of probe aNog, primary screen, biochemical, biotinylated probe, 635/667 nm fluorescence (AID 1115).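 Further: probe is biotinylated aNog protein used at 0.15 µg/mL for 1 h at 4 C; z-score combines 667 nm fluorescence of each spot with its signal to noise.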 Conditions: higher = more signal.
The target in assay [19] is Torsin-1A-interacting protein 1 (Homo sapiens) (UniProt Q5JTV8). Nature of the assay: LAP1 binders from COS7 cell lysate, primary screen, small-molecule microarray, 635/667 nm fluorescence (AID 1116). Conditions: COS7-hLAP1 lysate binding, 635 nm fluorescence, higher = more signal.
The target of assay [20] is Alpha-bungarotoxin (Bungarus multicinctus) (UniProt P60615). The assay is described as follows: alpha-bungarotoxin binders on microarray, profiling panel, artefact control for SMM control protein annotation, biochemical, small-molecule microarray, Alexa647 label, 635/667 nm fluorescence (AID 1117). Conditions: alpha-BTX-A647 binding fluorescence, higher = more signal.

Calls of active or inactive are those of the source.

Alpha-bungarotoxin (Bungarus multicinctus), sequence (P60615 whole entry, looked up): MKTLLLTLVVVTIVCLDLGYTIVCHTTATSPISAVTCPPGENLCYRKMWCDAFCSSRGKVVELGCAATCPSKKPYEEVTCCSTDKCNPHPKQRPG
Left-right determination factor 2 (Homo sapiens), sequence (O00292 whole entry, looked up): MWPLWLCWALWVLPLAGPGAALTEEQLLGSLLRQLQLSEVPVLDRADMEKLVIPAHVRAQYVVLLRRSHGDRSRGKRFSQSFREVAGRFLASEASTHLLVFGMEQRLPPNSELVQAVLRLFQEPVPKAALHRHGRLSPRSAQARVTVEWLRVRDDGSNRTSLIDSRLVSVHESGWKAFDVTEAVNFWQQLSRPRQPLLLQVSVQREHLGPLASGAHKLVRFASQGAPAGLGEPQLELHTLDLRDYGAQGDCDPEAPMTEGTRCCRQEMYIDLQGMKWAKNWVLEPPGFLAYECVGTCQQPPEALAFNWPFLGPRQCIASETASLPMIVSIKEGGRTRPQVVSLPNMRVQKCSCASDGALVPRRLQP
Torsin-1A-interacting protein 1 (Homo sapiens), sequence (Q5JTV8 whole entry, looked up): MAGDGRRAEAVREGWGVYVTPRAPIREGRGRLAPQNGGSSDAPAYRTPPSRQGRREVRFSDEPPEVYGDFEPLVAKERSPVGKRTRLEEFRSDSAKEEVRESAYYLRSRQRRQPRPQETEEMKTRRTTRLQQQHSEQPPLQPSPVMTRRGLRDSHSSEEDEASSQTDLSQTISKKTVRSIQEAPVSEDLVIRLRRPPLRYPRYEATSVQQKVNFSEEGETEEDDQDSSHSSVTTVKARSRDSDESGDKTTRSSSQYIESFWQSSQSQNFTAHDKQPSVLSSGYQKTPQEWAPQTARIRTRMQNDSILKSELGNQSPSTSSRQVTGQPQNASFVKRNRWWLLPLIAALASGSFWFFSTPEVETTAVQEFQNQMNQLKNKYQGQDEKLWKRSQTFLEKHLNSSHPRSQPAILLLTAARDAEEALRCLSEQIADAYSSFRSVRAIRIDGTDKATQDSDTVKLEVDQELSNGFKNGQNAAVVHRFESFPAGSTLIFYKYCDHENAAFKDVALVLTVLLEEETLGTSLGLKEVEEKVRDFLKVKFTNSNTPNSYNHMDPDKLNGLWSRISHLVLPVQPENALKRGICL
Fibroblast growth factor 10 (Homo sapiens), sequence (O15520 whole entry, looked up): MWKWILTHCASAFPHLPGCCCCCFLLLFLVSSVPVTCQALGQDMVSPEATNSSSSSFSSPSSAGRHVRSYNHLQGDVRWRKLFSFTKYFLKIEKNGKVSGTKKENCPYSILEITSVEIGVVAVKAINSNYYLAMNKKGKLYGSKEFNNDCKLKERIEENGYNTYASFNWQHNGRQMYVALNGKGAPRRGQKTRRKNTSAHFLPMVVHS
Follistatin-related protein 3 (Homo sapiens), sequence (O95633 whole entry, looked up): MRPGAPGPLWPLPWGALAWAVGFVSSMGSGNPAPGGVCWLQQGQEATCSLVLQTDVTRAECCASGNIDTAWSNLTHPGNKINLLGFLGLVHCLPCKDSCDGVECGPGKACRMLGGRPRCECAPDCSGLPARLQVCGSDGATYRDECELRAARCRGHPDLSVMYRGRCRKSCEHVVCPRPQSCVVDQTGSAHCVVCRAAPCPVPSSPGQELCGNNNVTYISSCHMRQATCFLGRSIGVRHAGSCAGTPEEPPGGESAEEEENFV
Dickkopf-related protein 1 (Homo sapiens), sequence (O94907 whole entry, looked up): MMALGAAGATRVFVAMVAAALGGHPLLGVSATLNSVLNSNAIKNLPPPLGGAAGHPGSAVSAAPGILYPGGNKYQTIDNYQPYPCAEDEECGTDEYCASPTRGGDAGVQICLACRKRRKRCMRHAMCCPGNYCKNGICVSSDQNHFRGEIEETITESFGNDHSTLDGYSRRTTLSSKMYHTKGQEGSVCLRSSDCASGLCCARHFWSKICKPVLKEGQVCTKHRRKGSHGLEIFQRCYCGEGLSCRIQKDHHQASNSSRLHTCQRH
Epidermal growth factor receptor (Homo sapiens), sequence (P00533 whole entry, looked up): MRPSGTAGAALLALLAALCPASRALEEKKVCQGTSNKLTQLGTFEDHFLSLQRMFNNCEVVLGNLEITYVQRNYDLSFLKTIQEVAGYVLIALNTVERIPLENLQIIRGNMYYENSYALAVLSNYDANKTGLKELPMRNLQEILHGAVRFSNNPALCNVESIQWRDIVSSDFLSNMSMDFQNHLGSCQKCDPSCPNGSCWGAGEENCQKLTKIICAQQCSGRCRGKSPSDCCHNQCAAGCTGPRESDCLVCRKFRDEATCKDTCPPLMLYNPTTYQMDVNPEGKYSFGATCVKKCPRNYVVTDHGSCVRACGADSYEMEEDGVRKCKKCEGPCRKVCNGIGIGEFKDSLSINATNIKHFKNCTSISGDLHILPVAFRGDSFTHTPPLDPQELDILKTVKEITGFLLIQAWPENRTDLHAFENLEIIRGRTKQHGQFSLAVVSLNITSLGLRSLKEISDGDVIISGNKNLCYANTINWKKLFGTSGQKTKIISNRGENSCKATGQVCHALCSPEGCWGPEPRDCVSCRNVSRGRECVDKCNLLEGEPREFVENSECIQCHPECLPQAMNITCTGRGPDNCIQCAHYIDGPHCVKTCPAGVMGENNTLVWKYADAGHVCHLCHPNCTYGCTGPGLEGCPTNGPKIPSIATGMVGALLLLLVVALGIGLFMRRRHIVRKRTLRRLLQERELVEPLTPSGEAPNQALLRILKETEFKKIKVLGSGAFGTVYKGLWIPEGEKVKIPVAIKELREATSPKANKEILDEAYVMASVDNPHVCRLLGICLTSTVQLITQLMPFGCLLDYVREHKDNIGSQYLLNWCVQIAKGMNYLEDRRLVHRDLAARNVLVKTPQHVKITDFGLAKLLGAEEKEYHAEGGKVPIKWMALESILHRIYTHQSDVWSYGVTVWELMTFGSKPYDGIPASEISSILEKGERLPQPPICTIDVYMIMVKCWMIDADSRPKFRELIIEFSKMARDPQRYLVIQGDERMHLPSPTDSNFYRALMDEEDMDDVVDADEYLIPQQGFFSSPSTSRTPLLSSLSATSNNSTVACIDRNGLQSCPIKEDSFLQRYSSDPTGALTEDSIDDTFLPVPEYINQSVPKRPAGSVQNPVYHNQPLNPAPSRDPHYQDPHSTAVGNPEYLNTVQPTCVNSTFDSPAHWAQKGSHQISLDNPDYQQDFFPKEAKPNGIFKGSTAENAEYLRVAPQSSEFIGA

With `C=CCOC(=O)[C@@H]1[C@H]2C(=O)O[C@H](c3ccccc3)[C@H](c3ccccc3)N2[C@H](c2ccc(OCCOC(=O)[C@H]3C[C@H]4C(=O)N[C@@H](CCCCN(C)C)C(=O)N4[C@H]3c3cccc(OCCO)c3)cc2)[C@@]12C(=O)Nc1ccccc12`, the composite z-score in [1] is 0.938; in assay [2] it was 0.342; in assay [3], 0.707; in assay [5], -0.515; in assay [6] it was 0.602; in assay [7], -0.632. Moreover, the composite z-score in assay [8] was -0.335; in assay [9], -0.679; in [10], 0.0981; in assay [11] it was 0.313; in assay [13], -1.19; in assay [14], 0.12. Also, the composite z-score in [15] is 0.177; in assay [16], -0.033; in assay [17] it was 0.584; in assay [18] it was 0.511; in assay [19], 0.518; in [20], 0.175. For the same compound, the values for the z-score in [4] and in assay [12] were 0.0554 (inactive) and -0.772, respectively.

As for `CCc1cccc(NC(=O)O[C@H]2[C@H](OC(=O)Nc3ccccc3-c3ccccc3)[C@H](OC(=O)Nc3ccccc3-c3ccccc3)[C@@H](OC)O[C@@H]2CO)c1`, the composite z-score came out at 0.477 in assay [1]; 0.632 in assay [2]; 0.444 in assay [3]; 1.45 in [5]; 1.34 in assay [6]; 0.851 in [7]. The composite z-score in assay [8] came to 1.31; in [9], 0.635; in assay [10], 0.838; in [11] it was 1.42; in assay [13], 0.588; in assay [14], 1.44. Moreover, the composite z-score in assay [15] was -0.301; in [16], 0.179; in assay [17], 0.0796; in assay [18], -0.318; in assay [19], 1.81; in assay [20], 1.29. The z-score in assay [4] is 1.93 (inactive); in assay [12] it was -1.95.

On to `COC(=O)C1=CC(c2ccc(CO)cc2)=CC(C2CC2)N(Cc2cc3c(cc2Br)OCO3)C=C1C(=O)OC` (stereo not given), for which the composite z-score was 1.66 in assay [1]; 0.706 in assay [2]; 0.844 in assay [3]; 1.18 in assay [5]; 1.29 in assay [6]; 0.737 in assay [7]. Further, the composite z-score in assay [8] is 0.89; in assay [9], 0.157; in assay [10] it was 0.836; in [11], 1.32; in [13], 0.568; in assay [14], 2.06. For the same compound, the composite z-score in [15] came to 0.631; in assay [16] it was 0.0251; in assay [17], 0.254; in assay [18], 0.564; in [19], 2.15; in [20], 2.47. For the same compound, the z-score in assay [4] was 1.17 (inactive); in [12], -1.41.

For `COCCCNC(=O)[C@@]1(CCC(=O)OC(C)(C)C)N=C(c2ccc(OCCCO)cc2)O[C@H]1c1ccccc1`, the composite z-score in assay [1] is 1.06; in assay [2] it was 0.96; in [3] it was 1.02; in [5], 0.638; in assay [6], -0.505; in assay [7], -0.266. For the same compound, the composite z-score in assay [8] is 0.297; in assay [9], -0.538; in assay [10], 0.701; in [11], 1.37; in assay [13], -0.926; in assay [14], 1.1. In addition, the composite z-score is 0.783 in assay [15]; -0.0566 in [16]; 0.123 in assay [17]; 1.83 in assay [18]; 1.49 in assay [19]; 1.32 in assay [20]. Moreover, the z-score is -0.187 (inactive) in assay [4] and -0.618 in assay [12].

Consider `O=C1NC(=O)C2C1C=CC(C(O)C(O)CO)N2Nc1ccccn1` (stereo not given), for which the composite z-score in [1] was 0.0854; in assay [2] it was -0.191; in assay [3], -0.104; in assay [5] it was 0.183; in assay [6], 0.335; in assay [7], 0.386. For the same compound, the composite z-score in assay [8] amounted to 0.178; in assay [9] it was 0.173; in assay [10], 0.0473; in [11], 0.492; in [13], 0.322; in assay [14] it was 0.339. Also, the composite z-score in assay [15] was -0.635; in [16], 0.0502; in assay [17] it was -0.0035; in assay [18], -0.201; in assay [19] it was 0.0465; in assay [20], 0.315. For the same compound, the z-score in assay [4] was -0.396 (inactive); in [12], 0.538.
